Test results: PubChem BioAssay
Active and inactive are the calls of the source.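 How the source made its calls, unless noted: active means fluorescence slope higher than the sample average by over 3 SD (cut at about -0.22 in these data, passing the limit was not always enough); inactive means the rest.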

Experiments:
[1] = inhibitors of TNFa-induced NFkB p65 translocation, primary screen, imaging, HUVEC, MLSMR starter and 10KST1 sets (AID 438;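 active means inhibition above 20% together with a positive visual image hit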;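 further: compound added about 3h40 before a 20 min TNFalpha stimulation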;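 on inhibition: signal is the nuclear over cytoplasmic p65 intensity ratio per well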); conditions: HUVEC TNFa-induced p65 nuclear translocation; cell count: measured here: nuclei count (cytotoxicity indicator), at 2.08 µM; inhibition: at 2 µM, stronger effect = higher value, 0% TNFa-plus-vehicle, 100% no-TNFa wells
[2] = reduction of polyQ htt aggregates in cells – imaging, exon1htt(103Q)mCFP cells, high-content imaging, primary screen (AID 483;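 active means visual image review flags a hit and inhibition of aggregation exceeds 20%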;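 further: compound exposure lasted 3 days before fixation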;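 on nuclei count: percent of the per-plate median nuclei count of sample wells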); conditions: exon1htt(103Q)mCFP cell line, aggregate imaging, at 2 µM; inhibition of aggregation: stronger effect = higher value; nuclei count: measured here: cell count, toxicity
[3] = endothelial E-selectin expression blockers – imaging, HUVEC, immunofluorescence, MLSMR starter and 10KST1 sets, primary screen (AID 487;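 active means visually confirmed hit in the image check and inhibition above 20%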;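 on inhibition: signal is fraction of cell area covered by stained E-selectin grains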;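 on nuclei count: 100% = median nuclei count of all wells on the same plate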); conditions: HUVEC TNFalpha-induced E-selectin immunofluorescence imaging, at 2 µM; inhibition: stronger effect = higher value; nuclei count: measured here: cell number, toxicity
[4] = molecular target: Voltage-gated potassium channel subunit beta-2 (Rattus norvegicus) (UniProt P62483); assay: inhibitors of rat Kvbeta2 reductase activity – biochemical, NADPH fluorescence, primary screen (AID 622); conditions: recombinant KvBeta, 4-cyanobenzaldehyde reduction, at 10 µM, stronger effect = higher value;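 further: slope of raw intensity against log time taken from 70 to 1610 s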
[5] = molecular target: Voltage-gated potassium channel subunit beta-2 (Rattus norvegicus) (UniProt P62483); assay: enhancers of rat Kvbeta2 NADPH turnover – biochemical, NADPH fluorescence, primary screen (AID 623;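 active means NADPH fluorescence slope more negative than the mean of all samples by about 3 SD, 99.7% confidence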;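 further: fluorescence intensity change per second fitted from 20 to 320 s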); conditions: Recombinant KvBeta, NADPH fluorescence decrease slope, 10 min; at 10 µM; stronger effect = lower value
[6] = molecular target: Alpha-2C adrenergic receptor (Homo sapiens) (UniProt P18825); assay: compounds altering alpha2C-coupled GIRK flux – cell-based, HEK293 alpha2C/GIRK1/2, thallium flux, primary screen (AID 624;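 active means fluorescence slope after compound addition differing from the mean of all screened samples at 99.7% confidence, in either direction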;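 further: slope of fluorescence ratio to pre-addition baseline per second over 15 to 24 s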); conditions: thallium flux BTC fluorescence, at 10 µM, actives lie on both sides
[7] = blockers of RIG-like receptor reporter activation – cell-based, Sendai virus stimulus, luciferase, 10K MLSCN set, TLR/RLR signaling modifier project, primary screen (AID 602276;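 active means inhibition at or above 50% at 10 µM; inactive means inhibition below 50%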;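 further: firefly luciferase from ISG56 promoter only with Renilla not read in this screen; 0% = Sendai virus plus DMSO and 100% = medium plus DMSO without virus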); conditions: HEK293 RL24 IRF3 luciferase reporter, at 10 µM, stronger effect = higher value
[8] = TLR3 IRF3 reporter activation blockers – cell-based, poly I:C stimulus, luciferase, 10K MLSCN set, primary screen (AID 602277;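 active means inhibition of the reporter signal at or above 50%; inactive means inhibition below 50%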); conditions: HEK293-TLR3 RL24 IRF3 luciferase reporter, at 10 µM, stronger effect = higher value

Sequence of Alpha-2C adrenergic receptor (Homo sapiens) (P18825 whole entry, looked up): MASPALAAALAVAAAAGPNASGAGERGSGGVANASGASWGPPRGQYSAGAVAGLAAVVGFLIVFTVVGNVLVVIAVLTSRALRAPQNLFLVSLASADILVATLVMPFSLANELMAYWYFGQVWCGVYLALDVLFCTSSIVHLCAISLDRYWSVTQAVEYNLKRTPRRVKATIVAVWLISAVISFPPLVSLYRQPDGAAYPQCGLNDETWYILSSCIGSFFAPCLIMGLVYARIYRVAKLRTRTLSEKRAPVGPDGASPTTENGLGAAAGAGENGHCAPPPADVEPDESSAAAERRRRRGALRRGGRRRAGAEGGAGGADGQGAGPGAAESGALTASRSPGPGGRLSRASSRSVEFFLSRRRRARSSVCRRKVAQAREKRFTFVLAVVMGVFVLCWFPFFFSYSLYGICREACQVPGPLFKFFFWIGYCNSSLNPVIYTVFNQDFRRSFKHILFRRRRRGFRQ
Sequence of Voltage-gated potassium channel subunit beta-2 (Rattus norvegicus) (P62483 whole entry, looked up): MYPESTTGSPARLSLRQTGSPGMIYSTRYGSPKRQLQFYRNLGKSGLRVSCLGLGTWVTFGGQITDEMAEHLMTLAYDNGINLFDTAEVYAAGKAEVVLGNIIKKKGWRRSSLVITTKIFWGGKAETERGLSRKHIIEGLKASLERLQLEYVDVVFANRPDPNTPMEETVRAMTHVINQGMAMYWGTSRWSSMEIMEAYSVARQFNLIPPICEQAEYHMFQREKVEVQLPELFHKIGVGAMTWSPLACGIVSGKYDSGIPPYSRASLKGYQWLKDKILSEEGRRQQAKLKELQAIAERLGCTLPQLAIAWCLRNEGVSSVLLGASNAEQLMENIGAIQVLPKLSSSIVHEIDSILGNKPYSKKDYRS

SMILES | cell count [1] | inhibition [1] | inhibition of aggregation [2] | nuclei count [2] | inhibition [3] | nuclei count [3] | fluorescence slope [4] | NADPH fluorescence slope [5] | slope [6] | inhibition [7] | inhibition [8]
Cc1nnc(N2C(=O)c3oc4ccccc4c(=O)c3C2c2ccco2)s1 (stereo not drawn) | 804 | -5.5% (inactive) | 8.3% (inactive) | 98.1% | -28.9% (inactive) | 124% | -0.579 (inactive) | -2.5e-05 (inactive) | 0.00589 (inactive) | 12.3% (inactive) | 13.8% (inactive)
CCOC(=O)C1CCN(Cc2ccc(F)c(Br)c2)CC1 | 313 | 3.4% (inactive) | -23.7% (inactive) | 110% | -156% (inactive) | 140% | -0.414 (inactive) | 2e-06 (inactive) | 0.00431 (inactive) | 9.36% (inactive) | 20.4% (inactive)
CCSc1nc2c(c(=O)[nH]1)C(c1cccnc1)C(C(=O)OC(C)C)=C(C)N2 (stereo not drawn) | 500 | 3.8% (inactive) | 19.4% (inactive) | 93.1% | -57.7% (inactive) | 103% | -0.475 (inactive) | -1.6e-05 (inactive) | 0.00631 (inactive) | 1.95% (inactive) | 25.7% (inactive)
CCOC(=O)N1CCC(NC(=O)Cn2c3c(c(-c4ccccc4Cl)cc2=O)CCC3)CC1 | 528 | -3.3% (inactive) | 4.5% (inactive) | 98.3% | -105% (inactive) | 120% | -0.54 (inactive) | -2.2e-05 (inactive) | 0.00573 (inactive) | 9.23% (inactive) | 30.1% (inactive)
Cc1cc(=O)oc2c1c(C)nn2-c1ccc(C(=O)OC(C)C)cc1 | 741 | -2.9% (inactive) | -39.6% (inactive) | 106% | -67.2% (inactive) | 106% | -0.529 (inactive) | -1.2e-05 (inactive) | 0.00612 (inactive) | 8% (inactive) | 26.1% (inactive)
COc1ccc(N2CCN(CCCNS(=O)(=O)c3c(C)noc3/C=C/N(C)C)CC2)cc1 | 561 | 8.7% (inactive) | -4.3% (inactive) | 101% | -36.7% (inactive) | 73.9% | -0.54 (inactive) | -6e-05 (inactive) | 0.00583 (inactive) | 3.23% (inactive) | 38.9% (inactive)
Cc1cc(C)c(NC(=O)CSc2nnc(-c3ccncc3)n2Cc2ccco2)c(C)c1 | 412 | -5% (inactive) | -19.2% (inactive) | 111% | -107% (inactive) | 113% | -0.335 (inactive) | -3.5e-05 (inactive) | 0.00447 (inactive) | 5.1% (inactive) | 10.2% (inactive)
O=C1N=C(N2CCOCC2)CS1 | 309 | 3.4% (inactive) | -6.9% (inactive) | 90.7% | 36% (inactive) | 95.1% | -0.519 (inactive) | -1.2e-05 (inactive) | 0.00426 (inactive) | 6.09% (inactive) | 10.7% (inactive)
CC(NC(=O)c1cc2c(=O)n(C)c3ccccc3c2n1C)c1ccc2c(c1)OCCO2 (stereo not drawn) | 798 | -4.4% (inactive) | 3.3% (inactive) | 139% | -41.1% (inactive) | 107% | -0.623 (inactive) | -2.2e-05 (inactive) | 0.00677 (inactive) | 4.73% (inactive) | 4.98% (inactive)
O=C(Nc1cccnc1)Nc1ccccn1 | 571 | -4.3% (inactive) | 6.4% (inactive) | 106% | -6.7% (inactive) | 74.1% | -0.432 (inactive) | -4.6e-05 (inactive) | 0.00395 (inactive) | -5.87% (inactive) | 0.317% (inactive)
Cc1onc(-c2ccccc2Cl)c1C(=O)NCCn1c(C)cc2ccccc21 | 677 | 9% (inactive) | 7.9% (inactive) | 79.4% | -37.1% (inactive) | 124% | -0.419 (inactive) | -1.5e-05 (inactive) | 0.00456 (inactive) | 15.6% (inactive) | 36.3% (inactive)
COCCN(C(=O)c1csnn1)C(C(=O)NC(C)(C)C)c1cccc(OC)c1 (stereo not drawn) | 684 | -1.7% (inactive) | -26.8% (inactive) | 76.2% | 0.2% (inactive) | 102% | -0.515 (inactive) | -2.6e-05 (inactive) | 0.00595 (inactive) | 17% (inactive) | 14.6% (inactive)
O=C(CN1C(=O)CCSc2ccccc21)Nc1ccccc1 | 854 | -4.1% (inactive) | -19.8% (inactive) | 105% | -140% (inactive) | 113% | -0.447 (inactive) | -0.000395 (inactive) | 0.00731 (inactive) | -3.3% (inactive) | 7.46% (inactive)
Cc1nc2cc(Cl)ccc2n1CCO | 404 | 6.1% (inactive) | -6.3% (inactive) | 104% | 15.4% (inactive) | 115% | -0.565 (inactive) | -1.6e-05 (inactive) | 0.00492 (inactive) | 17% (inactive) | 21.6% (inactive)
CCc1ccc(CNCc2cccnc2)cc1 | 273 | -1.6% (inactive) | 18% (inactive) | 101% | -19.3% (inactive) | 116% | -0.464 (inactive) | -3e-05 (inactive) | 0.00429 (inactive) | 3.34% (inactive) | 18.6% (inactive)
CN(C)CCN1C(=O)C(O)=C(C(=O)c2cc3ccccc3o2)C1c1ccc(N(C)C)cc1 (stereo not drawn) | 577 | 5.8% (inactive) | 11.6% (inactive) | 95.2% | 23.3% (inactive) | 109% | -0.549 (inactive) | -2.9e-05 (inactive) | 0.00711 (inactive) | 7.8% (inactive) | 27.2% (inactive)
Cc1ccc(CSC2=NCCN2C(=O)c2ccco2)cc1 | 661 | 1.3% (inactive) | -14.6% (inactive) | 106% | -11.6% (inactive) | 115% | -0.613 (inactive) | -1.3e-05 (inactive) | 0.00684 (inactive) | -0.0387% (inactive) | 0.194% (inactive)
CCOC(=O)N1CCC(c2cc(=O)n3[nH]cc(C(=O)OC)c3n2)CC1 | 534 | 6.8% (inactive) | -16.8% (inactive) | 58.3% | 7.4% (inactive) | 103% | -0.541 (inactive) | -1.8e-05 (inactive) | 0.00674 (inactive) | 16.5% (inactive) | 35.8% (inactive)
COc1ccccc1N1CCN(CC(O)c2ccc3cc[nH]c3c2)CC1 (stereo not drawn) | 633 | -3.9% (inactive) | 3.6% (inactive) | 114% | -43.4% (inactive) | 105% | -0.54 (inactive) | -1.4e-05 (inactive) | 0.0062 (inactive) | -0.148% (inactive) | 27.7% (inactive)
COc1ccc(OCCN2C(=O)NC(C)(c3ccc(C)cc3)C2=O)cc1 (stereo not drawn) | 391 | -14.7% (inactive) | -4.1% (inactive) | 108% | -84.6% (inactive) | 138% | -0.496 (inactive) | -6.9e-05 (inactive) | 0.00469 (inactive) | 12.5% (inactive) | 5.61% (inactive)
O=C(NCc1nc2ccccc2[nH]1)c1ccc(Cl)c(S(=O)(=O)N2CCCC2)c1 | 594 | -15.4% (inactive) | -35.2% (inactive) | 101% | 47% (inactive) | 112% | -0.531 (inactive) | 2.5e-05 (inactive) | 0.00466 (inactive) | -7.84% (inactive) | -15.6% (inactive)
O=C(NCc1ccccc1)c1cc(-c2ccco2)on1 | 445 | -0.9% (inactive) | -0.2% (inactive) | 102% | -18.9% (inactive) | 103% | -0.506 (inactive) | -3.5e-05 (inactive) | 0.00556 (inactive) | -27.8% (inactive) | -74.9% (inactive)
Cc1nc(N2CCc3ccccc32)[nH]c(=O)c1CCC(C)C | 345 | -1.1% (inactive) | -19.6% (inactive) | 112% | -114% (inactive) | 135% | -0.439 (inactive) | -4.2e-05 (inactive) | 0.00282 (inactive) | 0.138% (inactive) | 3.18% (inactive)
CCCN1CCN(CCCNC(=O)Cn2ncc3c4ccccc4n(C)c3c2=O)CC1 | 509 | -3% (inactive) | -2.1% (inactive) | 101% | -61.4% (inactive) | 110% | -0.615 (inactive) | 2.2e-07 (inactive) | 0.00665 (inactive) | -2.18% (inactive) | 34.8% (inactive)
COc1ccc2[nH]c(C)c(CCN3C(=O)OC(C)(C)C3(C)O)c2c1 (stereo not drawn) | 754 | -4% (inactive) | -15.3% (inactive) | 97.3% | -2.5% (inactive) | 111% | -0.561 (inactive) | -4.3e-05 (inactive) | 0.00701 (inactive) | 6.33% (inactive) | 23.6% (inactive)
C=CCc1ccccc1OCCCCN1CCCC1 | 750 | -8% (inactive) | 9.9% (inactive) | 87.9% | -10.4% (inactive) | 114% | -0.497 (inactive) | -3.1e-05 (inactive) | 0.00605 (inactive) | -11.7% (inactive) | 19.4% (inactive)
C=CCn1c(COc2ccc(Cl)cc2)nnc1SCC(=O)N1CC(=O)Nc2ccccc21 | 315 | 1.9% (inactive) | -0.9% (inactive) | 104% | -6.5% (inactive) | 110% | -0.425 (inactive) | -2.1e-05 (inactive) | 0.00537 (inactive) | 3.41% (inactive) | 4.64% (inactive)
O=C(NC1CC1)C1CCC(=O)N1C1CCCC1 (stereo not drawn) | 435 | -6.7% (inactive) | -18.4% (inactive) | 119% | -184% (inactive) | 246% | -0.47 (inactive) | 2.9e-05 (inactive) | 0.00569 (inactive) | 7.79% (inactive) | 14.9% (inactive)
